Results on 61 compounds are retold here after PubChem BioAssay AID488847 (NMMLSC, 2010).

Out of some 330,000 compounds screened, about 1,900 (0.58%) were called active. This excerpt belongs to a sample that is enriched for actives. A number with no mark means an inactive call.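 How the source made its calls: active means inhibition of aptamer binding above 40%, roughly 3 SD of noise, on plates passing a quality check; inactive means the rest.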

The test deals with Beta-adrenergic receptor kinase 1 (Homo sapiens) (UniProt P25098). Description: compounds blocking aptamer binding on GRK2 – biochemical, human GRK2, bead flow cytometry, HTS, primary screen (AID 488847).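 Further: median bead fluorescence of bound FAM aptamer so fluorescent compounds give negative values.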 The conditions noted are these: FAM-aptamer displacement from GRK2, at 10 µM, active compounds read high. (A flow cytometer gives signals particle by particle.)
Chain of Beta-adrenergic receptor kinase 1 (Homo sapiens) (P25098 whole entry, looked up): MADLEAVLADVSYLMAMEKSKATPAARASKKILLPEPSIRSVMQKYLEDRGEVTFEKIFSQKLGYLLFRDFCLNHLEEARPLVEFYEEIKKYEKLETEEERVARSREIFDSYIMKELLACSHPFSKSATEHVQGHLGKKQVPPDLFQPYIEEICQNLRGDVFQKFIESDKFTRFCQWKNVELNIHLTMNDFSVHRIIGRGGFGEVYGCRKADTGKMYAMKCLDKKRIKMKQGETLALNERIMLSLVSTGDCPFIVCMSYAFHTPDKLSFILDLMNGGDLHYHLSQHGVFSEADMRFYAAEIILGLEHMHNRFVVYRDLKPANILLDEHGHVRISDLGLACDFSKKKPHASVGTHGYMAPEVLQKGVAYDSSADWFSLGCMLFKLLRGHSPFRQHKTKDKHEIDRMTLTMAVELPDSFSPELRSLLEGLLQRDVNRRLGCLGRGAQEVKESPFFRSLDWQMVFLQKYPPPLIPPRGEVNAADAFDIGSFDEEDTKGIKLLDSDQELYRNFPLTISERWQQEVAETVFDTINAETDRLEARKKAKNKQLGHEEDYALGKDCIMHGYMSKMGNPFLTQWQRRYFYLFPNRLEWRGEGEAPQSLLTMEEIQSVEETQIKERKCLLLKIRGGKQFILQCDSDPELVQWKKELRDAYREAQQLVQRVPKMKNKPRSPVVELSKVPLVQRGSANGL
As for `CCOc1cc2[nH]c(=S)n(Cc3ccc(C(=O)N4CCN(C)CC4)cc3)c(=O)c2cc1OCC`, the inhibition of aptamer binding was 0%. With `CN(CC(=O)N1CCN(c2ccccc2)CC1)S(=O)(=O)c1cccs1`, the inhibition of aptamer binding was 0%.

For `O=S(=O)(c1ccc(NC(=S)NN=C(C2CC2)C2CC2)cc1)N1CCOCC1`, the inhibition of aptamer binding is 1%. In the case of `CN(C)c1ccc(NC(=S)N(CCc2ccccc2)C2CC(=O)N(c3c(Cl)cccc3Cl)C2=O)cc1` (stereo unspecified), the inhibition of aptamer binding is 1%. With `C/C(=N\NC(=S)NCc1ccccc1)C1CCCCC1`, the inhibition of aptamer binding is 1%. With `CCOc1ccc(OCC)c(NC(=O)CCS(=O)(=O)c2ccc(C)cc2)c1` the figure was 0%; with `CCNc1nc(NC(C)C)nc(OCCOC(=O)c2ccccc2)n1`, 0%; with `CC(C)CNC(=S)NNC(=O)c1ccccc1OC(F)F`, 0%. Turning to `CCOc1cc(NC(=S)NCc2ccco2)c(OCC)cc1NC(=O)c1ccco1`, the inhibition of aptamer binding was 0%. With `O=C1[C@@H]2C(c3cccnc3)=NO[C@@H]2C(=O)N1c1ccc(Cl)cc1Cl` the figure was 4%; with `O=C1CCCC2=C1C(c1cccs1)CC(=O)N2c1ccc(F)cc1` (stereo unspecified), 0%; with `CC(NC(=O)c1ccc(N2CCNCC2)c([N+](=O)[O-])c1)C12CC3CC(CC(C3)C1)C2` (stereo unspecified), 0%. As for `Cc1ccc(Nc2nc(N)nc(CN3CCN(Cc4ccccc4)CC3)n2)cc1Cl`, the inhibition of aptamer binding was 1%. With `COc1ccccc1CNC(=O)c1ccc(CS(=O)(=O)c2ccccc2)o1` the figure was 0%; with `Cc1cc(C)c2nc(N3CCC(C(=O)NCCN4CCOCC4)CC3)sc2c1`, 1%. Turning to `O=C(Nc1ccc(-c2nnc(-c3ccccc3)o2)cc1)c1ccc(Br)o1`, the inhibition of aptamer binding is 92% (active). With `Cc1cccc(OCC(O)CN2CCN(S(=O)(=O)c3ccc(C)cc3C)CC2)c1` (stereo unspecified) the figure was 1%.

For the compound `O=C(CCC(=O)N/N=C/c1ccc(Br)o1)N/N=C/c1ccc(Br)o1`, the inhibition of aptamer binding was 13%. With `Cc1csc(=O)n1CC(=O)OCC(=O)N(CC(C)C)c1c(N)n(Cc2ccccc2)c(=O)[nH]c1=O` the figure was 98% (active).

Regarding `Cc1cc2cc(CNC(=O)c3cccs3)ccc2[nH]1`, the inhibition of aptamer binding was 44% (active). The result for `Brc1ccc(-c2nnc(-c3ccccc3)o2)o1` reads 5%; that for `Cc1ccn2cc(C(=O)NC3CCN(Cc4ccccc4)CC3)nc2c1`, 0%. `Cc1ccc(C(=O)OCC(=O)N2CC(C)CC(C)C2)cc1S(=O)(=O)N1CCCCC1` (stereo unspecified): the inhibition of aptamer binding was 2%. Turning to `CS(=O)(=O)N1CCN(c2ccc(C(=O)NC3C4CC5CC(C4)CC3C5)cc2[N+](=O)[O-])CC1` (stereo unspecified), the inhibition of aptamer binding is 0%. The result for `COc1cccc(CN(C)CC(=O)Nc2sc3c(c2C#N)CCC3)c1` reads 94% (active); that for `CC1CCN(CC(O)COc2ccc(C(=O)c3ccccc3)cc2)CC1` (stereo unspecified), 0%; that for `COc1cc(C(=O)N(Cc2ccc(N(C)C)cc2)C2CCS(=O)(=O)C2)cc(OC)c1OC` (stereo unspecified), 0%.

As to `Cc1nnc(NC(=O)CCC(=O)N2CCC(C)CC2)s1`, the inhibition of aptamer binding was 2%. For the compound `COc1ccc(CCNC(=O)c2ccc(CS(=O)(=O)c3ccc(Br)cc3)o2)cc1OC`, the inhibition of aptamer binding is 1%. With `Cc1cccc(C(=O)OCC(=O)Nc2sc3c(c2C#N)CCC3)c1` the figure was 6%; with `O=C(c1ccc(Cl)cc1)c1ccc(OCC(O)CN2CCCCC2)cc1` (stereo unspecified), 43% (active); with `C/C(=N\N=C(N)N)c1ccc(Cl)cc1`, 0%. The result for `O=C(CSc1ccccc1)Nc1cccc(S(=O)(=O)N2CCOCC2)c1` reads 2%.

Regarding `CC(Sc1nncn1C)C(=O)Nc1cc(C(F)(F)F)ccc1N1CCOCC1` (stereo unspecified), the inhibition of aptamer binding was 0%. The result for `O=C(Nc1nnc(-c2ccccc2)o1)c1cccc(S(=O)(=O)N2CCOCC2)c1` reads 49% (active); that for `CCN1C(=O)[C@H]2[C@@H](c3ccc(-c4ccc(F)cc4)cc3)N[C@@](Cc3ccccc3)(C(=O)OC)[C@H]2C1=O`, 0%. For `O=C(OCc1ccccc1F)c1ccc2c(c1)OCCO2`, the inhibition of aptamer binding was 0%. Consider `CC1CCCCC1NC(=O)CN1CCC(O)(c2ccc3c(c2)OCO3)CC1` (stereo unspecified), for which the inhibition of aptamer binding is 1%. The result for `O=C(COC(=O)c1ccc(F)cc1F)Nc1ncccn1` reads 60% (active); that for `O=C(CNC(=O)c1n[nH]c2ccccc12)Nc1cc(Cl)ccc1Cl`, 0%.

For the compound `O=C(CCc1n[nH]c(=O)[nH]c1=O)N/N=C/c1ccc(Br)o1`, the inhibition of aptamer binding was 0%. The result for `C/C(=N\Nc1nc2ccccc2[nH]1)c1cccs1` reads 100% (active); that for `CCc1cccc(CC)c1NC(=S)NCc1ccc2[nH]c(C)cc2c1`, 0%; that for `COc1ccc(C(=O)NCCSc2ccccc2C)cc1`, 0%. With `CCOC(=O)c1ccc(S(=O)(=O)N(CCO)Cc2cc3cc(OC)c(OC)cc3[nH]c2=O)cc1` the figure was 0%.

Regarding `CCn1nc(NC(=O)c2ccco2)c2cc3ccc(C)cc3nc21`, the inhibition of aptamer binding was 0%. The result for `CCOC(=O)c1cc2c(ccn2C)n1CC(=O)N1CCC(C)CC1` reads 1%; that for `CCOc1ccc(-n2c(SCC(=O)OC)nc3sc4c(c3c2=O)CCN(C)C4)cc1`, 1%.

On to `O=C(NC(=O)c1cc(OCC(F)(F)F)ccc1OCC(F)(F)F)Nc1ccccc1`, for which the inhibition of aptamer binding is 98% (active). The result for `O=S(=O)(c1ccc(OCC(O)CN2CCN(c3ccccc3Cl)CC2)cc1)N1CCOCC1` (stereo unspecified) reads 0%.

With `O=C(Nc1ccc(N2CCOCC2)cc1)c1cccc(S(=O)(=O)N2CCOCC2)c1`, the inhibition of aptamer binding was 2%. The result for `COc1ccc(Nc2cc(Sc3ccc(OC)cc3)ncn2)cc1` reads 46% (active); that for `COc1cc(C(=O)Nn2c(CC(C)C)nc3ccccc3c2=O)cc(OC)c1OC`, 0%. Take `COCCn1c(SCC(=O)c2[nH]c(C)c(C(C)=O)c2C)nc2ccccc2c1=O`: the inhibition of aptamer binding was 0%. With `CCOC(=O)C1CCCN(Cc2nc(N)nc(Nc3ccc(C)cc3)n2)C1` (stereo unspecified) the figure was 60% (active). With `O=C(N[C@H]1C/C=C\C(c2ccc(F)cc2)N(Cc2ccccc2)C(=O)C1)OCC1c2ccccc2-c2ccccc21` (stereo partly specified) the figure was 0%; with `COc1ccc(S(=O)(=O)N2CCOCC2)cc1C(=O)NC1CCCCC1`, 3%. The result for `O=C1CSC(=O)N1CCOCCN1C(=O)CSC1=O` reads 3%. Take `CSc1ccc(/C=C2\NC(=O)NC2=O)cc1`: the inhibition of aptamer binding is 46% (active). With `CC(NCc1cccs1)C(=O)Nc1cc(Cl)cc(Cl)c1` (stereo unspecified) the figure was 0%.

Turning to `Cc1ccc(-c2nc(CS(=O)CC(=O)NC3CCCC3)c(C)o2)cc1` (stereo unspecified), the inhibition of aptamer binding was 0%.
